Measured values as given in PubChem BioAssay (NCI).
Compounds without any hit were thinned out: in the full panel of roughly 79,000, 15% have a hit. Unmarked numbers belong to inactive results. Activity calls are given as the source filed them. Rule as the data show it: active = growth inhibition above about 70%; inactive = the rest. Where a SMILES comes first, the peptide text is derived from it. The star is where a group is joined. OtBu = CC(C)(C)O*

What was measured:
[1] = NCI Yeast Anticancer Drug Screen. Data for the rad50 strain (AID 155);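 also: 0% = growth of vehicle-only cultures of the same strain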; settings: S. cerevisiae rad50 strain growth inhibition; at 50.0 µM; active compounds read high
Summary of the method: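 Inhibition values express reduced yeast growth in compound-treated cultures relative to vehicle-treated controls.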

[2] = NCI Yeast Anticancer Drug Screen. Data for the mec2-1 strain (AID 157); settings: S. cerevisiae mec2-1 strain, at 50.0 µM, active compounds read high
Summary of the method: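 Using mec2-1 yeast: add compound, measure growth, express inhibition versus vehicle-treated cultures.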

[3] = NCI Yeast Anticancer Drug Screen. Data for the sgs1 mgt1 strain (AID 161);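 also: 0% = growth of cultures given vehicle only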; settings: S. cerevisiae sgs1 mgt1 strain, at 50.0 µM, active compounds read high
Summary of the method: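 Growth of a repair-deficient yeast mutant was monitored after compound treatment and expressed as inhibition relative to vehicle-treated cultures.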

[4] = NCI Yeast Anticancer Drug Screen. Data for the cln2 rad14 strain (AID 165);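 also: 0% = growth equal to vehicle treated cultures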; settings: S. cerevisiae cln2 rad14 strain, at 50.0 µM, active compounds read high
Summary of the method: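 Yeast strain cln2 rad14, bearing defects in cell cycle control and DNA repair, serves as the test system; values reflect growth inhibition compared with vehicle.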

[5] = NCI Yeast Anticancer Drug Screen. Data for the bub3 strain (AID 167); settings: S. cerevisiae bub3 mutant strain, at 50.0 µM, active compounds read high
Summary of the method: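 Steps: expose the mutant yeast strain to compound; grow alongside vehicle-treated cultures; measure growth; express inhibition against the vehicle cultures.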

[6] = NCI Yeast Anticancer Drug Screen. Data for the mlh1 rad18 strain (AID 175); settings: S. cerevisiae mlh1 rad18 strain growth inhibition; at 50.0 µM; active compounds read high
Summary of the method: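 Steps: expose repair-defective yeast to compound; measure growth; express inhibition against vehicle-treated controls.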

COC(=O)C1=C(C)N(NC(N)=O)C(C)(O)C12CCOC2=O (centres undefined)
growth inhibition [1]: -3.8% | growth inhibition [2]: -2.2% | growth inhibition [3]: 2.15% | growth inhibition [4]: -56.8% | growth inhibition [5]: -5.95% | growth inhibition [6]: -14.1%

CC[Si](CC)(CC)[Si](c1ccccc1)(c1ccccc1)c1ccccc1
growth inhibition [1]: 42.1% | growth inhibition [2]: 32% | growth inhibition [3]: 17.1% | growth inhibition [4]: 8.8% | growth inhibition [5]: -17.4% | growth inhibition [6]: 48.8%

CCCCNC1(N(C)C)N=C(N(C)C)N=C(N(C)C)O1 (centres undefined)
growth inhibition [1]: -2.2% | growth inhibition [2]: -1.4% | growth inhibition [3]: -1.05% | growth inhibition [4]: 17.8% | growth inhibition [5]: 8.35% | growth inhibition [6]: -0.45%

Nc1cccc(S(=O)(=O)O)c1
growth inhibition [1]: -27.1% | growth inhibition [2]: -10.8% | growth inhibition [3]: -36.2% | growth inhibition [4]: -37.1% | growth inhibition [5]: -13.8% | growth inhibition [6]: -5.2%

CCOC(=O)c1c(C)c(C(C)=O)c2ccccn12
growth inhibition [1]: -18.2% | growth inhibition [2]: -17.4% | growth inhibition [3]: -19.9% | growth inhibition [4]: -26.6% | growth inhibition [5]: 5.4% | growth inhibition [6]: -2.7%

CCN(CC)C(=O)Cc1[nH][nH]c(=O)c1C(=O)N(CC)CC
growth inhibition [1]: -31.9% | growth inhibition [2]: 2.45% | growth inhibition [3]: -42.9% | growth inhibition [4]: -7.6% | growth inhibition [5]: -28.6% | growth inhibition [6]: -41.3%

CC(C)CC(NC(=O)C1CCCN1)C(=O)NC(CC(C)C)C(=O)OC(C)(C)C (stereo not drawn) (H-Pro-Leu-Leu-OtBu; configuration not given here)
growth inhibition [1]: 30.2% | growth inhibition [2]: 26.6% | growth inhibition [3]: 29.1% | growth inhibition [4]: 19% | growth inhibition [5]: -4.15% | growth inhibition [6]: 30.9%

Cc1cc(S(=O)(=O)Nc2cc(N)[nH]n2)c(SCc2nc(N)nc(N(C)C)n2)cc1Cl
growth inhibition [1]: 11.2% | growth inhibition [2]: 8.7% | growth inhibition [3]: -0.1% | growth inhibition [4]: 2.7% | growth inhibition [5]: 6.6% | growth inhibition [6]: 8.05%

c1ccc2cc(-c3csc4ccccc34)ccc2c1
growth inhibition [1]: 12.8% | growth inhibition [2]: -16.4% | growth inhibition [3]: 17.1% | growth inhibition [4]: -8.05% | growth inhibition [5]: 15.4% | growth inhibition [6]: 9.15%

CCCCCCCCCCNC(=O)C(OC(C)=O)C(OC(C)=O)C(OC(C)=O)C(COC(C)=O)OC(C)=O (centres undefined)
growth inhibition [1]: 29.4% | growth inhibition [2]: 12.6% | growth inhibition [3]: 19.3% | growth inhibition [4]: 32.1% | growth inhibition [5]: 10.2% | growth inhibition [6]: 40.4%

CC(=O)c1sc(Nc2nnc(-c3ccc(-c4nnc(Nc5nc(C)c(C(C)=O)s5)o4)cc3)o2)nc1C
growth inhibition [1]: 3.15% | growth inhibition [2]: -14.3% | growth inhibition [3]: -25% | growth inhibition [4]: 6.4% | growth inhibition [5]: -3.05% | growth inhibition [6]: 3.05%

Cc1ccccc1N=Nc1c(-c2ccccc2)nn(C(=O)CC(=O)Nc2cccc(Cl)c2)c1-c1ccccc1
growth inhibition [1]: 60.9% | growth inhibition [2]: 21.6% | growth inhibition [3]: 55.5% | growth inhibition [4]: 34.3% | growth inhibition [5]: 68% | growth inhibition [6]: 41.5%

O=c1c2cccnc2ncn1CCN1CCCC1
growth inhibition [1]: 5.25% | growth inhibition [2]: -11.6% | growth inhibition [3]: -3.5% | growth inhibition [4]: 8.4% | growth inhibition [5]: -1.8% | growth inhibition [6]: 21.1%

O=C(c1ccc(Cl)cc1)N(C(=S)N1CCN(c2ccccc2)CC1)c1ccccc1
growth inhibition [1]: -11.5% | growth inhibition [2]: -25.9% | growth inhibition [3]: -12.1% | growth inhibition [4]: -6.3% | growth inhibition [5]: -13.8% | growth inhibition [6]: -15.1%

Brc1cn2[n+](c1)[B-]n1cc(Br)c[n+]1[B-]2
growth inhibition [1]: 0.85% | growth inhibition [2]: -4.6% | growth inhibition [3]: -3.6% | growth inhibition [4]: -7.65% | growth inhibition [5]: 6.65% | growth inhibition [6]: 12%

C[N+](C)(CCS(=O)(=O)[O-])C1CCCCC1
growth inhibition [1]: -6.65% | growth inhibition [2]: -8.7% | growth inhibition [3]: -8.9% | growth inhibition [4]: -23.1% | growth inhibition [5]: 6.75% | growth inhibition [6]: -12.8%

C[N+](C)(C)CC(=O)N/N=C(\C(=O)Nc1ccc(Cl)cc1)C1C(=O)N(c2ccccc2)N=C1N (centres undefined)
growth inhibition [1]: -15.4% | growth inhibition [2]: 1.25% | growth inhibition [3]: -14.8% | growth inhibition [4]: -13.8% | growth inhibition [5]: -6.95% | growth inhibition [6]: 17.6%

COC(=O)c1ccc(C(=O)OC)c(N)c1
growth inhibition [1]: 0.95% | growth inhibition [2]: 5.4% | growth inhibition [3]: -1.85% | growth inhibition [4]: -33% | growth inhibition [5]: 3.95% | growth inhibition [6]: 0.5%

COc1ccc(NC(=O)CC/C(CC(=O)c2ccco2)=N/Nc2ccc([N+](=O)[O-])cc2[N+](=O)[O-])cc1
growth inhibition [1]: 21.4% | growth inhibition [2]: -6.8% | growth inhibition [3]: -0.05% | growth inhibition [4]: 3.1% | growth inhibition [5]: 22.1% | growth inhibition [6]: 2.95%

COC(=O)C1=C(O)c2cc(-c3ccccc3)c(-c3ccccc3)c(C#N)c2NC(=O)C1
growth inhibition [1]: 32.5% | growth inhibition [2]: 23.9% | growth inhibition [3]: 12.9% | growth inhibition [4]: 11.1% | growth inhibition [5]: -4.25% | growth inhibition [6]: 30.4%

O=C(COC(=O)C(CC(=O)c1ccccc1)Cc1ccccc1)c1ccc(-c2ccccc2)cc1 (centres undefined)
growth inhibition [1]: 25.7% | growth inhibition [2]: 25.3% | growth inhibition [3]: 6% | growth inhibition [4]: 30.8% | growth inhibition [5]: 35.4% | growth inhibition [6]: 13.3%

CCOC(=O)/C(C#N)=C1/Sc2c(ncn(/N=C/c3ccc(OC)cc3)c2=O)N1c1ccccc1
growth inhibition [1]: 26.7% | growth inhibition [2]: -2.85% | growth inhibition [3]: 6.45% | growth inhibition [4]: -45.3% | growth inhibition [5]: -12.8% | growth inhibition [6]: 4.4%

O=c1/c(=C/c2ccc(Cl)cc2Cl)sc2nc3ccccc3n12
growth inhibition [1]: 4.1% | growth inhibition [2]: -23.4% | growth inhibition [3]: -0.15% | growth inhibition [4]: -12.8% | growth inhibition [5]: -22.5% | growth inhibition [6]: -7.45%

Nc1ncnc2c1ncn2C(=O)NC12CC3CC(CC(C3)C1)C2
growth inhibition [1]: 9.75% | growth inhibition [2]: 14.6% | growth inhibition [3]: 8.7% | growth inhibition [4]: 18.1% | growth inhibition [5]: 8.25% | growth inhibition [6]: -8.2%

COc1ccc(NC(=O)C(F)(F)F)cc1
growth inhibition [1]: 9.3% | growth inhibition [2]: 3.85% | growth inhibition [3]: 10.4% | growth inhibition [4]: -2.2% | growth inhibition [5]: 0.55% | growth inhibition [6]: 1.75%

CC(=O)c1nc2ccccc2n1CC(=O)c1ccc([N+](=O)[O-])cc1
growth inhibition [1]: -0.65% | growth inhibition [2]: 8.7% | growth inhibition [3]: 6.2% | growth inhibition [4]: -8% | growth inhibition [5]: 3.45% | growth inhibition [6]: -8.1%

O=C(Nc1ccc(Cl)cc1)Nc1nnc(-c2cccc(-c3nnc(NC(=O)Nc4ccc(Cl)cc4)o3)c2)o1
growth inhibition [1]: 39.1% | growth inhibition [2]: 34.3% | growth inhibition [3]: 36.4% | growth inhibition [4]: 21.7% | growth inhibition [5]: -3.5% | growth inhibition [6]: 14%

CC(=O)Oc1cccc2c1C(=O)C1CC(O)C3(C=O)OC(C)(C)OC2(C)C13 (centres undefined)
growth inhibition [1]: 8.45% | growth inhibition [2]: -2.6% | growth inhibition [3]: 5.95% | growth inhibition [4]: 4.7% | growth inhibition [5]: -3.45% | growth inhibition [6]: 3.6%

CCCC(=O)Nc1cc(C(=O)N2C[C@@H]3C[C@]34C2=CC(=O)c2[nH]cc(C)c24)n(COC)c1
growth inhibition [1]: 26.5% | growth inhibition [2]: 10.5% | growth inhibition [3]: 30.6% | growth inhibition [4]: 10.1% | growth inhibition [5]: 8.9% | growth inhibition [6]: 47.4%

COc1ccc(NCc2cnc3nc(N)nc(N)c3c2C)cc1
growth inhibition [1]: 7% | growth inhibition [2]: 6.6% | growth inhibition [3]: 16.6% | growth inhibition [4]: 16.5% | growth inhibition [5]: 1.85% | growth inhibition [6]: -49%

O=C(c1ccccc1)C12CCC3CC(CC(C3)C1)C2
growth inhibition [1]: -18.1% | growth inhibition [2]: 8.25% | growth inhibition [3]: 11.5% | growth inhibition [4]: 6.05% | growth inhibition [5]: 16.4% | growth inhibition [6]: 9.65%

CCC(C(=O)O)C(C)(C)C (centres undefined)
growth inhibition [1]: 6.8% | growth inhibition [2]: 0.55% | growth inhibition [3]: 1.8% | growth inhibition [4]: -4.9% | growth inhibition [5]: -0.3% | growth inhibition [6]: 9.3%

Cc1cc(S(=O)(=O)Nc2nnc3cc(C(F)(F)F)cc(C)n23)c(S)cc1Cl
growth inhibition [1]: -19.6% | growth inhibition [2]: -26.8% | growth inhibition [3]: -38.1% | growth inhibition [4]: -15.8% | growth inhibition [5]: -19.9% | growth inhibition [6]: -14.2%

CN=C(N/N=C/c1ccccc1)N(C)C
growth inhibition [1]: 5.95% | growth inhibition [2]: 11.1% | growth inhibition [3]: -5.35% | growth inhibition [4]: -3% | growth inhibition [5]: 23.9% | growth inhibition [6]: 10.4%

O=S(=O)(Nc1nccs1)c1ccc(NCc2c3ccccc3nc3ccccc23)cc1
growth inhibition [1]: 62.2% | growth inhibition [2]: 54.7% | growth inhibition [3]: 42.3% | growth inhibition [4]: 30% | growth inhibition [5]: 17.7% | growth inhibition [6]: 49.5%

Cc1ccccc1N1C(N)=C(C#N)C(C#N)(C#N)C1c1ccccc1 (centres undefined)
growth inhibition [1]: 8.8% | growth inhibition [2]: 22.2% | growth inhibition [3]: -14.6% | growth inhibition [4]: -10.6% | growth inhibition [5]: -12.4% | growth inhibition [6]: 87.8% (active)

CCOC(=O)c1nc2ccccc2nc1NCc1ccc(OC)cc1
growth inhibition [1]: -6.5% | growth inhibition [2]: -6.45% | growth inhibition [3]: -30.4% | growth inhibition [4]: 6.55% | growth inhibition [5]: -22.4% | growth inhibition [6]: 3.4%

O=P(O)(OCCOc1ccccc1)OCCOc1ccccc1
growth inhibition [1]: 6.25% | growth inhibition [2]: 10.5% | growth inhibition [3]: 8.25% | growth inhibition [4]: -24.6% | growth inhibition [5]: -11.6% | growth inhibition [6]: -12.8%

C/C(CC(=O)NCCc1ccccc1)=N\NS(=O)(=O)c1ccc(C)cc1
growth inhibition [1]: 37.1% | growth inhibition [2]: -6.6% | growth inhibition [3]: 10.2% | growth inhibition [4]: 28.3% | growth inhibition [5]: -4.2% | growth inhibition [6]: 8%
